The campaign covered roughly 53,000 sequences. About 3,700 (7%) were called active. Only a selection was taken, and actives are over-represented in it overall. Unmarked numbers belong to inactive results.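 The calls were made as follows: active = gene knockdowns whose robust z-score for IL-1 alpha signal is at least 2 or at most -2, so actives lie on both sides; inactive = the rest.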
assay: Components of the Cytosolic LPS Sensing Pathway: Gene Identification via Genome-wide siRNA Screen; settings: RAW264.7 macrophages, IL-1a HTRF, actives lie on both sides, screened at 100 nM (by protocol), cells primed 5 h with Pam3CSK4 first;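 also: robust z of the log signal after scaling to non-targeting control siRNA wells of the plate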
How it was run: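 RAW264.7 mouse macrophages reverse-transfected with single siRNAs (100 nM final) for 48h, primed with Pam3CSK4 for 5 hours, then transfected with LipidA for 24 hour. Supernatant IL-1a read by HTRF; values normalized to negative-control median, log-transformed robust z-scores.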

| Sequence | z-score |
| --- | --- |
| GGAAGUGCUACUUUCUGGGTT against Tmem178 | 1.74 |
| GCACGGCCCUACUUUAUAGTT against Trim33 | -1.43 |
| GGACUUGAAAGAUAAAUAGTT against Crx | 0.163 |
| GGAAAUUGUGGACAUGAUCTT against Sult1c1 | -3.27 (active) |
| GGACCAGCUAAAUAUUAGUTT against Rgs2 | -0.315 |
| GGAACAUGUCUCCUGAUCUTT against Add3 | -1.07 |
| CCGGCUAUGAAGAUGAGUATT against Cox6a1 | 3.21 (active) |
| GGGCUCACAUUGUACACACTT against Nckap5 | 0.525 |
| GCUGGAAUGCAAGGGCUUCTT against Gchfr | 1.45 |
| GGGAAUUUUGGAAGAGUCUTT against F630003A18Rik | -3.23 (active) |
| GCCAAAUCUACUGUUAUUUTT against Fam174a | 1.06 |
| GGAUAAUUGAUCAUAGAGGTT against Ufm1 | -0.495 |
| GGGAAGUGACAUAUUCUCGTT against Brf2 | -0.277 |
| GCACUUCGAAGAAAUAAAATT against Ahsa2 | 0.396 |
| GGGCAAUUUGGAGCUUACCTT against Erbb2 | -0.952 |
| GGCAACUGGAGAUGUGUGUTT against Lpgat1 | -0.361 |
| GGAAAAUCCCUCUUUGGCUTT against Sez6l2 | -0.566 |
| CGUAGCUAUUCUGGUUGUCTT against H2-Q6 | -0.616 |
| GGAAGAUGGGCGACUCUAUTT against Pkmyt1 | 0.176 |
| GCUGCUGGAAACUAGACUGTT against Cyp2b13 | -1.71 |
| GGAGAUGUGUUGAGUUUUCTT against Abcg2 | 4.47 (active) |
| GCUCUUAAAACCCACCUGATT against Gzf1 | -1.97 |

| Sequence | z-score |
| --- | --- |
| GGUCAAAGGUGAAGAGAAATT against Chgb | 1.43 |
| CCUUAGCUGUCCUUGUGGUTT against Defb28 | -1.36 |
| GCUGGAGAUCAUCCUUCAGTT against Rph3al | 0.742 |
| GCUUUGUUGCCCUACUACCTT against Pacrg | -2.26 (active) |
| GGAUAUCACCCACAAUAAATT against Vps28 | -0.653 |
| CCAUCGUAUUUAACCACAUTT against Dtymk | 0.206 |
| CCUGUGAAAUACCAGCGUGTT against Rsl24d1 | 2.05 (active) |
| GGAAUUUGUCAGGUUCCAATT against Grik4 | 0.859 |
| GGCCAGUGGAGGAAUAUGATT against 1300017J02Rik | -0.383 |
| CCUUGCAUUACUUCUAAAUTT against Aff2 | 0.29 |
| GCUUUUGCCCGAUGGAUUUTT against Plpp3 | 0.136 |
| CCUAUGCUAUGUAGUUUAATT against Adam21 | 5.58 (active) |
| GCAACCAUUCUGGUAUUACTT against Zfp108 | 0.904 |
| GGGUGGACCUUCGGAAUUATT against Mrpl23 | 1.52 |
| GGAUGCAGAGAAGAAUCUGTT against Psmd6 | -2.65 (active) |
| GGUGAAGAGUGAUUUUAAUTT against Il10 | 1.03 |
| GGUGCAGAGAAGAACAAGATT against Inpp1 | -0.993 |
| GGAAACACUUGAACAAAGATT against Tph2 | 0.518 |
| GGUUCUGGUUUAGAUGCUATT against H2aw | 2.36 (active) |
| GGUGGUUUUCAGCAAGUACTT against Pde9a | -0.514 |
| GGAUUUCUUCCAGAAGAUGTT against Grhpr | -1.54 |
| GGCUUUCGUUUACAACAAGTT against Naglu | -0.414 |

| Sequence | z-score |
| --- | --- |
| GGUGCAGUUGAACUUCUACTT against Dnajc1 | 2.26 (active) |
| CCCUCAUUGUAACCUUAACTT against Olfr792 | -2.27 (active) |
| GCGCAAAGUCGAAUCCAGUTT against Vgll1 | -0.156 |
| GGUAAACGAUGUACAGUUGTT against Notch2 | 2.6 (active) |
| GGUGUCUCUGAAGAUUGAATT against Cdc6 | 0.345 |
| GAAUAUGUGGCUCUGGGUCTT against G6pc3 | -0.414 |
| CCACCUUUAUUCAAAAUCGTT against Mmp20 | -0.451 |
| GGCCUAUGCGAAAAUCUGUTT against Camk2b | -1.14 |
| GGCUGUAAUUUUGAACAAUTT against Rnf17 | -1.42 |
| GCGGCUUUGUAUACAAGUUTT against Vwc2l | 1.11 |
| GGCAUCCUGAGAGAACUCATT against Insyn1 | -2.27 (active) |
| GGACAAGAAAAAGUCCAGATT against Dhx38 | -1.17 |
| GGAUAAUUUAAACAUGGGATT against Cd276 | -1.08 |
| GCCUCAGUUAUUUAAUGAATT against Mpp3 | -0.414 |
| GGGCUGUGGAAACAAUUUATT against Zpld1 | 2.32 (active) |
| GCUUGGUCAUUUUAAUAGGTT against Zscan29 | -0.527 |
| GGCCGACCUUUCUAUCAAUTT against Rasip1 | -0.0174 |
| CGUUACCAUGAGAGUUAAUTT against Pcdhb19 | 3.83 (active) |
| GGUAUUUGCUGAACUGUUUTT against Ckmt1 | -0.931 |
| GGCAACUAUAAGUACAUAGTT against Gsta3 | 3.87 (active) |
| CCCAAUUUUUAGUUGCUAATT against Rab2b | 0.0495 |
| GGAACAGUCCUACUGAUAUTT against Cdkn1a | -0.271 |

| Sequence | z-score |
| --- | --- |
| GGGUUGUAUGGCUCAAAUATT against Olfr728 | 0.734 |
| GGAAUCUAUGAACAUGUUUTT against Pcdh12 | -0.433 |
| GCUCGGUUAAGAGCCCAUGTT against Pabpn1l | -2.11 (active) |
| GCUGCACGUGAUCAUGGAUTT against Accs | 0.852 |
| GGACAACGGAUUUUAGGAGTT against Barhl2 | 0.44 |
| GGAGAUACUAUGUUGCAUUTT against Fgf9 | 0.537 |
| GGUUGAUUCUUAAAUUGUGTT against Slc6a5 | 0.331 |
| GGAGACCCACUACAUGACUTT against H2-M2 | -0.982 |
| GCCUUUCUGAGGGAUUUUGTT against Eif1ad | -1.81 |
| GGAUGAGAGAAAGUUACCCTT against Tspo2 | -2.78 (active) |
| GCUGCCAUUUCGCCAAUCUTT against Mfap4 | -2.65 (active) |
| CGGCAACUCAACAAGCUUATT against Cbfa2t3 | 2.38 (active) |
| GGGAAUAGCAAAUAAAGCATT against Lztr1 | -0.674 |
| GCUGUGGUACAACCACAUUTT against Lrrc8a | -0.244 |
| GUAAGCAGCAACAGAGGCUTT against Cd70 | -0.558 |
| GGCACUGCCAUUAACAAAATT against Nrip1 | 0.0122 |
| GGAGCUGGACAAGUUCAUGTT against Clrn1 | -0.994 |
| GGCACAAAAGAAGAUCCUGTT against Tnfaip8 | -1.53 |
| GGUGUGUUACUGAUGAUUCTT against Olfr669 | -0.37 |
| GCAUCCUACUUCUCAACUUTT against Ceacam12 | 0.328 |
| CGUGUGCAAAGAAGCUAAATT against Mdm2 | 1 |
| GGUUGAAAAUGGAAGAGUATT against Mbnl2 | -2.27 (active) |

| Sequence | z-score |
| --- | --- |
| GCAUUAAUUGCUUCUCUUATT against Nup155 | -2.35 (active) |
| GCUAGCCAUGGUUACCCACTT against Slc39a3 | -0.818 |
| GGAUUGAGAAAAUCUACAUTT against Tnfrsf8 | 0.505 |
| GGAGUUUGAACAAGAAAUATT against Prss12 | 1.11 |
| GGGAUCAAAGAUCAGUUAATT against Pih1d2 | -0.98 |
| GCAGUUCAAGUCUUGAAUATT against Olfr934 | -1.09 |
| GGCAUCUUAUGGCCUAAAATT against Rnf31 | -1.08 |
| GGCAUGGCUGGCAAAAACATT against Ppp1r15a | -1.85 |
| GCCUUAUGGUUUUGUAUUUTT against Nap1l1 | -2.38 (active) |
| GGAGGAAUUUCAAAUACUATT against A530032D15Rik | 0.853 |
| GGACCUGAUCUUCAGGUUUTT against Gpc5 | 1.73 |
| GGGUGUGAAGUCAUGGUAUTT against Trmt9b | 0.503 |
| GGAAUUGAAGGGUACUUAATT against Fam111a | -1.97 |
| CCUGGGUUGGAUAAAACUUTT against 6030458C11Rik | -0.0611 |
| GGAGACAUUGCUAUAUAUGTT against Hmgcs1 | -0.207 |
| CCCAGUUGACAGGAGACCATT against Hps6 | 1.13 |
| GCCGAUUCAAUACUGUGACTT against Rnf149 | -0.649 |
| GGUGCAUUAUAAGAAUCGCTT against Fhl1 | 0.144 |
| GAGCAAUGAGCAGAGAUUCTT against H2-D4 | 1.93 |
| GGAAGGGUCAGAAAAAUGUTT against Slc1a2 | 0.202 |

— PubChem BioAssay AID1508600 (Functional Genomics Laboratory (NCATS/FGL), 2020)
